The whole screen tested about 1,500 compounds, of which about 100 (6.7%) were called active. Another 7% or so got no clear call; they are omitted. What follows is part of a selection rich in actives, with near analogues and random picks from the rest. Values without a mark were called inactive. Calls come from the whole dose curve; as a rule, active = well fitted inhibition curve with a large enough effect; inconclusive = small, poorly fitted or top-dose-only effect, or effect the other way; inactive = flat fitted curve, though single readings scatter.
Each compound was assayed against Runt-related transcription factor 1 (Homo sapiens) + Core-binding factor subunit beta (Homo sapiens) (UniProt Q01196+Q13951) (assay: qHTS Assay for Compounds Blocking the Interaction Between CBF-beta and RUNX1 for the Treatment of Acute Myeloid Leukemia: Hit Validation). Details: AlphaScreen CBFb-His/RUNX1-biotin binding; series mostly up to 59.8 µM; activity, negative = inhibition: at the top concentration.
Runt-related transcription factor 1 (Homo sapiens) + Core-binding factor subunit beta (Homo sapiens), sequence (Q01196 whole entry, looked up): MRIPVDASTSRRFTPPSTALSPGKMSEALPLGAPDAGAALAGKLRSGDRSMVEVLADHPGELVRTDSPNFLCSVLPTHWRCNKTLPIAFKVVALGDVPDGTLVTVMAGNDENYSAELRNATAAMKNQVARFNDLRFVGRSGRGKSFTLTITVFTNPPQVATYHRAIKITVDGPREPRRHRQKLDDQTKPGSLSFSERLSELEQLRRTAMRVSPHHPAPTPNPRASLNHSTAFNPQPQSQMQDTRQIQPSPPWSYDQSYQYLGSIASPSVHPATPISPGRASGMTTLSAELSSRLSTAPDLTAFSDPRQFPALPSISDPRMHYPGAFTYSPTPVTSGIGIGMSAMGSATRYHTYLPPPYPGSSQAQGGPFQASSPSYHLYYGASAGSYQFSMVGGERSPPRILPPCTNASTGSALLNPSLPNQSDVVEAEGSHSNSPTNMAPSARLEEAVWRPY
Runt-related transcription factor 1 (Homo sapiens) + Core-binding factor subunit beta (Homo sapiens), sequence (Q13951 whole entry, looked up): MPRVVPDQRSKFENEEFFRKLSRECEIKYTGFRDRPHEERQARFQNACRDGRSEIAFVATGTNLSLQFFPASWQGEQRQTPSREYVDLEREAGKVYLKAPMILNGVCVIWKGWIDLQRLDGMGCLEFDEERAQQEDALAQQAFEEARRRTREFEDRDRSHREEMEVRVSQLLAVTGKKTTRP
How it was run: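 Compounds were added to a premixed CBF-beta-His/RUNX1-biotin complex (30 nM each, 20 min) for 15 min. Nickel and streptavidin AlphaScreen beads followed for 90 min at room temperature, with emission at 440 nm […].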
For `N#Cc1cnn(-c2ccccc2)c1NC(=O)CN1CCOCC1`, the “activity, negative = inhibition” value was 0.441%. For `CC(=O)Nc1ccc(S(=O)(=O)Nc2ccc(C(=O)NCC(=O)O)cc2)cc1`, the “activity, negative = inhibition” value was 4.22%. In the case of `CCCN(CCC)C(=O)CC(c1ccccc1)c1ccco1` (stereo not drawn), the “activity, negative = inhibition” value is reported as 12.8%. For `Cc1ccc(NC(=O)CSc2n[nH]c(N)n2)cc1S(=O)(=O)N1CCOCC1`, the “activity, negative = inhibition” value was -1.46%. With `Clc1ccc(-c2ccccc2)nn1` the “activity, negative = inhibition” value was -1.75%. In the case of `Cc1cc2nc(-c3ccccc3)cc(=O)n2[nH]1`, the “activity, negative = inhibition” value is reported as -8.72%. For `NCCc1ccc(O)c(O)c1`, the “activity, negative = inhibition” value was -10.7%. For `C/C(O)=C(\C#N)P(=O)(c1ccccc1)c1ccccc1`, the “activity, negative = inhibition” value was 10.4%. `CC(=O)Nc1nnc(CSCc2ccc(F)cc2)s1` was tested, and the “activity, negative = inhibition” value was -1.58%. In the case of `COC(=O)c1ccc(Cn2cc([N+](=O)[O-])cn2)cc1`, the “activity, negative = inhibition” value is reported as -7.08%. With `Cn1c(=O)c([N+](=O)[O-])c(NCC2CCCO2)c2ccccc21` (stereo not drawn) the “activity, negative = inhibition” value was -0.834%. For `Nc1cccnc1Oc1ccccc1F`, the “activity, negative = inhibition” value was -2.77%. With `CNC(=O)/C(C#N)=C1\SC(Cc2ccc(F)cc2)C(=O)N1c1ccccc1C` (stereo not drawn) the “activity, negative = inhibition” value was -0.028%. In the case of `CCN(CC)C(=S)SSC(=S)N(CC)CC`, the Potency is reported as 0.794 µM (active). `COC(=O)/C=C(\C)N=Nc1c(O)[nH]c2ccccc12` was tested, and the “activity, negative = inhibition” value was -4.81%. In the case of `Cc1oc(S(=O)(=O)N2CCCCC2)cc1NC(=O)Nc1ccc(F)cc1`, the “activity, negative = inhibition” value is reported as -4.08%. For `COc1ccc(CCN(C)CCC(=O)Nc2cccc(C)c2)cc1OC`, the “activity, negative = inhibition” value was -4.23%. In the case of `Cc1nn2c(NCCOCCO)c3c(nc2c1-c1ccccc1)CCC3`, the “activity, negative = inhibition” value is reported as -12.7%. With `CCCC(=O)NC(c1cccs1)c1cc([N+](=O)[O-])c2cccnc2c1O` (stereo not drawn) the Potency was 3.98 µM (active). For `CC(=O)NNC(=S)Nc1cccc(F)c1`, the “activity, negative = inhibition” value was -2.31%. `O=C(NC(=S)NNC(=O)c1cnccn1)c1ccc(F)cc1` was tested, and the Potency was 2 µM (active). In the case of `O=C(CN1CCCc2ccccc21)N1CCc2ccccc21`, the “activity, negative = inhibition” value is reported as 7.88%. For `CCO/C=C1\SC(=S)N(c2ccc(Cl)cc2)C1=O`, the “activity, negative = inhibition” value was -14.9%. In the case of `CCc1cccc(NC(=O)CCCCCC2NC(=O)NC2C)c1` (stereo not drawn), the Potency is reported as 0.447 µM (active). For `S=c1[nH]ccn1-c1ccccc1Cl`, the “activity, negative = inhibition” value was -10.1%. `CCOc1ccc(NC(=O)CSc2ccc(-c3ccccn3)nn2)cc1` was tested, and the Potency was 5.01 µM (active). `COc1ccccc1NC(=O)OCC#CCOC(=O)Nc1ccccc1OC` was tested, and the “activity, negative = inhibition” value was 9.79%. For `Cc1ccc(-c2nn[nH]n2)cc1Cl`, the “activity, negative = inhibition” value was 0.848%. `O=C(N/N=C/c1ccncc1)c1cnccn1` was tested, and the “activity, negative = inhibition” value was -5.76%. In the case of `Oc1cccc(O)c1O`, the Potency is reported as 3.97 µM (active). For `CCOC(=O)c1c2c([nH]c(=S)c1C#N)CCCC2`, the “activity, negative = inhibition” value was -3.85%. `CC(C)(C)OC(=O)N1CCCN(C(=O)Nc2ccccc2)CC1` was tested, and the “activity, negative = inhibition” value was 0.141%. In the case of `CCc1c(C#N)sc(C(N)=O)c1CC`, the “activity, negative = inhibition” value is reported as -3.2%. With `CC1CN(S(=O)(=O)c2cccc(C(F)(F)F)c2)CC(C)O1` (stereo not drawn) the “activity, negative = inhibition” value was -0.629%. With `c1ccc(-c2ccc(-c3ccccn3)nn2)nc1` the Potency was 2.82 µM (active). `Cc1nc(C)c(-c2ccnc(/N=C/NO)n2)s1` was tested, and the “activity, negative = inhibition” value was -3.29%. In the case of `O=C1CC(Sc2ccc(Cl)cc2)C(=O)N1c1ccc2c(c1)OCCO2` (stereo not drawn), the “activity, negative = inhibition” value is reported as -12%. For `O=C(O)c1nccnc1C(=O)Nc1ccc(S(=O)(=O)N2CCOCC2)cc1`, the “activity, negative = inhibition” value was -6.89%. In the case of `CC(C)(C)c1csc(Sc2ccc([N+](=O)[O-])cn2)n1`, the “activity, negative = inhibition” value is reported as 3%. `COc1ccccc1NC(=S)NCC1CCC(CNC(=S)Nc2ccccc2OC)CC1` (stereo not drawn) was tested, and the “activity, negative = inhibition” value was -2.72%. For `Cc1ccnn1CC(=O)N/N=C/c1cn[nH]c1-c1ccc(F)cc1`, the “activity, negative = inhibition” value was -5.89%. With `O=C(O)C[C@@H]1C(=O)O[C@@H]2C(COC(=O)c3cc(O)c(O)c(O)c3)O[C@@H](OC(=O)c3cc(O)c(O)c(O)c3)[C@@H](OC(=O)c3cc(O)c(O)c4c3[C@H]1[C@H](O)C(=O)O4)[C@H]2OC(=O)c1cc(O)c(O)c(O)c1` (stereo partly drawn) the Potency was 0.0316 µM (active). In the case of `Cc1ccc(NC(=S)Nc2ccccn2)cc1C`, the “activity, negative = inhibition” value is reported as -4.63%. With `CSc1nc2cc(S(=O)(=O)N3CCCCC3)ccc2s1` the “activity, negative = inhibition” value was -1.3%. `CCOc1ccccc1/C=C(/C#N)C(N)=O` was tested, and the “activity, negative = inhibition” value was 2.38%. `Cc1cc(C)n2nc(N)c(N=Nc3ccccc3)c2n1` was tested, and the “activity, negative = inhibition” value was -9.08%. In the case of `COc1ccc(NC(=O)CSc2ccc(-c3ccccn3)nn2)cc1OC`, the Potency is reported as 4.47 µM (active). With `CCOC(=O)N1CCC(NS(=O)(=O)c2ccccc2)CC1` the “activity, negative = inhibition” value was -16.1%. For `Cc1ccn(C)c(=N)c1`, the “activity, negative = inhibition” value was -1.05%. With `c1ccc(-c2nnc(-c3ccccn3)nc2NC2CCCCC2)cc1` the Potency was 2.24 µM (active). For `COC(=O)CC1=C(C(=O)OC)[C@@H](c2ccccc2[N+](=O)[O-])C(C#N)=C(N)O1`, the “activity, negative = inhibition” value was 3.04%. For `CN(CC(O)CN1CCOCC1)S(=O)(=O)O` (stereo not drawn), the “activity, negative = inhibition” value was 3.07%. With `Cc1cccc(CC(=O)c2c[nH]c3ccccc23)c1` the “activity, negative = inhibition” value was -8.61%. For `O=C(Nc1ccccc1)NC1CCCCNC1=O` (stereo not drawn), the “activity, negative = inhibition” value was 1.23%. With `COc1ccc(N/C=C2\C(=O)c3c(sc(C)c3C)N(C)S2(=O)=O)cc1` the “activity, negative = inhibition” value was 1.6%. With `COc1ccc(-c2nnsc2N2C(=O)c3ccccc3C2=O)cc1` the “activity, negative = inhibition” value was -3.86%. `Cc1oc(S(=O)(=O)N(C)C)cc1C(=O)Nc1ccc(Cl)cc1` was tested, and the “activity, negative = inhibition” value was -5.12%. In the case of `Nc1nc(-c2ccccc2)c(N=Nc2cccc3ccccc23)s1`, the Potency is reported as 1.94 µM (active).

From PubChem BioAssay AID504374 (National Center for Advancing Translational Sciences (NCATS), 2011)
% is set by controls: 0 for no effect and ±100 for the full control effect; potency is the fitted concentration of half-maximal effect.
Note: nearly all actives have a fitted effect of over 60% in size.
